Several values for one entry are separate records, joined by “and”; a condition that tells them apart may be missing. Identical values can stand only once. The campaign covered roughly 5,500 compounds. About 2,000 (36%) were called active. About 18% were inconclusive and are not listed. Rule as the data show it: active = normalized growth mostly below about 0.91 (no sharp cut-off); inconclusive = no clear call, values can overlap the other calls; inactive = mostly above about 0.92. The list shows a part of the results.
Assay: chemical genetic growth profiling, strain panel (AID 1159580);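 also: tested at 20 µM; growth read once vehicle control cultures reached saturation at 30 °C; 1 = growth at the plate median or of vehicle wells; lower values mean less growth of the strain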
Details: growth OD
[1] = S. cerevisiae deletion strains, locus YAL013W, strain DEP1, stronger effect = lower value
[2] = S. cerevisiae deletion strains, locus YBR229C, strain ROT2, stronger effect = lower value
[3] = S. cerevisiae deletion strains, locus YCL061C, strain MRC1, stronger effect = lower value
[4] = S. cerevisiae deletion strains, locus YDL101C, strain DUN1, stronger effect = lower value
[5] = S. cerevisiae deletion strains, locus YDR150W, strain NUM1, stronger effect = lower value
[6] = S. cerevisiae deletion strains, locus YEL061C, strain CIN8, stronger effect = lower value
[7] = S. cerevisiae deletion strains, locus YGR078C, strain PAC10, stronger effect = lower value
[8] = S. cerevisiae deletion strains, locus YHR030C, strain SLT2, stronger effect = lower value
[9] = S. cerevisiae deletion strains, locus YHR087W, strain rtc3, stronger effect = lower value
[10] = S. cerevisiae deletion strains, locus YJR043C, strain POL32, stronger effect = lower value
[11] = S. cerevisiae deletion strains, locus YJR075W, strain HOC1, stronger effect = lower value
[12] = S. cerevisiae deletion strains, locus YLR039C, strain RIC1, stronger effect = lower value
[13] = S. cerevisiae deletion strains, locus YLR058C, strain SHM2 (second series), stronger effect = lower value
[14] = S. cerevisiae deletion strains, locus YLR085C, strain ARP6, stronger effect = lower value
[15] = S. cerevisiae deletion strains, locus YLR262C, strain YPT6, stronger effect = lower value
[16] = S. cerevisiae deletion strains, locus YML094W, strain GIM5, stronger effect = lower value
[17] = S. cerevisiae deletion strains, locus YMR219W, strain ESC1, stronger effect = lower value
[18] = S. cerevisiae deletion strains, locus YMR263W, strain SAP30, stronger effect = lower value
[19] = S. cerevisiae deletion strains, locus YMR307W, strain GAS1, stronger effect = lower value
[20] = S. cerevisiae deletion strains, locus YNL153C, strain GIM3, stronger effect = lower value
[21] = S. cerevisiae deletion strains, locus YNL298W, strain CLA4 (second series), stronger effect = lower value
[22] = S. cerevisiae deletion strains, locus YNL322C, strain KRE1, stronger effect = lower value
[23] = S. cerevisiae deletion strains, locus YNR030W, strain Alg12, stronger effect = lower value
[24] = S. cerevisiae deletion strains, locus YOL006C, strain TOP1, stronger effect = lower value
[25] = S. cerevisiae deletion strains, locus YPL055C, strain LGE1, stronger effect = lower value
[26] = S. cerevisiae deletion strains, locus YPL241C, strain CIN2, stronger effect = lower value
[27] = S. cerevisiae deletion strains, locus YPR135W, strain CTF4, stronger effect = lower value

Measured: normalized growth

CCOC(=O)C1CCN(C(=S)Nc2ccccc2C(F)(F)F)CC1
inactive: [1] 1 | [2] 1 | [3] 1.02 | [4] 1.01 | [5] 0.994 | [6] 0.998 | [7] 1.01 | [8] 0.99 | [9] 1.02 | [10] 1 | [11] 0.982 | S. cerevisiae deletion strains, locus YKL190W, strain CNB1, stronger effect = lower value 0.994 | [12] 0.866 | [13] 0.996 | [14] 0.983 | [15] 0.868 | [16] 1.08 | [17] 1 | [18] 1.01 | [19] 0.913 | [20] 1.01 | [21] 0.973 | [22] 1.01 | [23] 0.978 | [24] 1.04 | [25] 1.03 | [26] 1.01 | [27] 0.982 | S. cerevisiae strains, strain wild type, stronger effect = lower value 1.01

CCOC(=O)CSC(=S)NCc1ccc(C)cc1
0.947 (inactive) and 0.839 (active): [4]
inactive: S. cerevisiae deletion strains, locus YAR019C, strain CDC15, stronger effect = lower value 0.956 | S. cerevisiae deletion strains, locus YBL105C, strain PKC1, stronger effect = lower value 0.958 | S. cerevisiae deletion strains, locus YBR135W, strain CKS1, stronger effect = lower value 0.937 | S. cerevisiae deletion strains, locus YBR136W, strain MEC1, stronger effect = lower value 0.955 | S. cerevisiae deletion strains, locus YBR160W, strain CDC28, stronger effect = lower value 0.951 | S. cerevisiae deletion strains, locus YDL017W, strain CDC7, stronger effect = lower value 0.959 | S. cerevisiae deletion strains, locus YDL028C, strain MPS1, stronger effect = lower value 0.947 | S. cerevisiae deletion strains, locus YDL108W, strain KIN28, stronger effect = lower value 0.956 | S. cerevisiae deletion strains, locus YDL132W, strain cdc53, stronger effect = lower value 0.928 | S. cerevisiae deletion strains, locus YDL214C, strain PRR2, stronger effect = lower value 0.95 | S. cerevisiae deletion strains, locus YDR052C, strain DBF4, stronger effect = lower value 0.972 | S. cerevisiae deletion strains, locus YDR054C, strain cdc34, stronger effect = lower value 0.93 | S. cerevisiae deletion strains, locus YDR226W, strain ADK1, stronger effect = lower value 0.946 | S. cerevisiae deletion strains, locus YDR477W, strain SNF1, stronger effect = lower value 0.949 | S. cerevisiae deletion strains, locus YER123W, strain YCK3, stronger effect = lower value 0.933 | S. cerevisiae deletion strains, locus YER133W, strain GLC7, stronger effect = lower value 0.953 | S. cerevisiae deletion strains, locus YFL009W, strain cdc4, stronger effect = lower value 0.944 | S. cerevisiae deletion strains, locus YFL029C, strain CAK1, stronger effect = lower value 0.958 | S. cerevisiae deletion strains, locus YFR003C, strain YPI1, stronger effect = lower value 0.957 | S. cerevisiae deletion strains, locus YFR019W, strain FAB1, stronger effect = lower value 0.957 | S. cerevisiae deletion strains, locus YFR028C, strain CDC14, stronger effect = lower value 0.947 | S. cerevisiae deletion strains, locus YGR040W, strain KSS1, stronger effect = lower value 0.946 | S. cerevisiae deletion strains, locus YGR052W, strain FMP48, stronger effect = lower value 1.01 | S. cerevisiae deletion strains, locus YGR092W, strain DBF2, stronger effect = lower value 0.937 | S. cerevisiae deletion strains, locus YHR079C, strain IRE1, stronger effect = lower value 0.93 | S. cerevisiae deletion strains, locus YHR082C, strain KSP1, stronger effect = lower value 0.964 | S. cerevisiae deletion strains, locus YHR205W, strain SCH9, stronger effect = lower value 0.872 | S. cerevisiae deletion strains, locus YIL147C, strain SLN1, stronger effect = lower value 0.951 | S. cerevisiae deletion strains, locus YJL095W, strain BCK1, stronger effect = lower value 0.879 | S. cerevisiae deletion strains, locus YJL128C, strain PBS2, stronger effect = lower value 0.954 | S. cerevisiae deletion strains, locus YJL157C, strain FAR1, stronger effect = lower value 0.963 | S. cerevisiae deletion strains, locus YJL187C, strain SWE1, stronger effect = lower value 0.958 | S. cerevisiae deletion strains, locus YJR016C, strain ILV3, stronger effect = lower value 0.954 | S. cerevisiae deletion strains, locus YJR066W, strain TOR1 (second series), stronger effect = lower value 0.989 | S. cerevisiae deletion strains, locus YJR066W, strain TOR1, stronger effect = lower value 0.957 | S. cerevisiae deletion strains, locus YKL048C, strain ELM1, stronger effect = lower value 0.944 | S. cerevisiae deletion strains, locus YKL067W, strain YNK1, stronger effect = lower value 0.95 | S. cerevisiae deletion strains, locus YKL101W, strain HSL1, stronger effect = lower value 0.955 | S. cerevisiae deletion strains, locus YKL193C, strain SDS22, stronger effect = lower value 0.948 | S. cerevisiae deletion strains, locus YKL203C, strain TOR2, stronger effect = lower value 1 | S. cerevisiae deletion strains, locus YLR133W, strain CKI1, stronger effect = lower value 0.959 | S. cerevisiae deletion strains, locus YLR403W, strain SFP1, stronger effect = lower value 0.967 | S. cerevisiae deletion strains, locus YML070W, strain DAK1, stronger effect = lower value 0.949 | S. cerevisiae deletion strains, locus YMR001C, strain CDC5, stronger effect = lower value 0.946 | S. cerevisiae deletion strains, locus YMR205C, strain PFK2 (second series), stronger effect = lower value 0.965 | S. cerevisiae deletion strains, locus YMR277W, strain FCP1, stronger effect = lower value 0.957 | S. cerevisiae deletion strains, locus YNL006W, strain LST8, stronger effect = lower value 0.959 | S. cerevisiae deletion strains, locus YNL020C, strain ARK1, stronger effect = lower value 0.948 | S. cerevisiae deletion strains, locus YNL161W, strain CBK1, stronger effect = lower value 0.953 | S. cerevisiae deletion strains, locus YNL183C, strain NPR1, stronger effect = lower value 0.912 | S. cerevisiae deletion strains, locus YNL207W, strain RIO2, stronger effect = lower value 0.953 | S. cerevisiae deletion strains, locus YNL222W, strain SSU72, stronger effect = lower value 0.956 | S. cerevisiae deletion strains, locus YNL307C, strain MCK1 (second series), stronger effect = lower value 0.928 | S. cerevisiae deletion strains, locus YOL078W, strain AVO1, stronger effect = lower value 0.948 | S. cerevisiae deletion strains, locus YOL136C, strain PFK27, stronger effect = lower value 0.946 | S. cerevisiae deletion strains, locus YOR061W, strain CKA2, stronger effect = lower value 0.965 | S. cerevisiae deletion strains, locus YOR119C, strain RIO1, stronger effect = lower value 1.01 | S. cerevisiae deletion strains, locus YOR231W, strain MKK1, stronger effect = lower value 0.914 | S. cerevisiae deletion strains, locus YOR329C, strain SCD5, stronger effect = lower value 0.952 | S. cerevisiae deletion strains, locus YPL031C, strain PHO85, stronger effect = lower value 0.944 | S. cerevisiae deletion strains, locus YPL153C, strain RAD53, stronger effect = lower value 0.954 | S. cerevisiae deletion strains, locus YPL204W, strain HRR25, stronger effect = lower value 0.943 | S. cerevisiae deletion strains, locus YPL209C, strain IPL1, stronger effect = lower value 0.953 | S. cerevisiae deletion strains, locus YPR025C, strain CCL1, stronger effect = lower value 0.943 | S. cerevisiae deletion strains, locus YPR106W, strain ISR1, stronger effect = lower value 0.951 | S. cerevisiae deletion strains, locus YPR111W, strain DBF20, stronger effect = lower value 0.931 | S. cerevisiae deletion strains, strain NNK1, stronger effect = lower value 0.948 | S. cerevisiae deletion strains, strain TSCII, stronger effect = lower value 0.949
active: [1] 0.822 | [2] 0.866 | [3] 0.907 | S. cerevisiae deletion strains, locus YDL134C, strain PPH21, stronger effect = lower value 0.0516 | [5] 0.787 | [6] 0.216 | [7] 0.766 | [8] 0.0833 and 0.84 | [9] 0.86 | [10] 0.812 | [11] 0.82 | [12] 0.172 | [13] 0.909 | [14] 0.0735 | S. cerevisiae deletion strains, locus YLR113W, strain HOG1, stronger effect = lower value 0.76 | [15] 0.111 | [16] 0.493 | [17] 0.909 | [18] 0.853 | [19] 0.109 | [20] 0.665 | [21] 0.0782 | [22] 0.925 | [23] 0.0728 | [24] 0.107 | [25] 0.618 | [26] 0.0682 | S. cerevisiae deletion strains, locus YPL256C, strain CLN2, stronger effect = lower value 0.825 | [27] 0.148

Source: PubChem BioAssay AID1159580 (chemical genetic matrix, 2015)
